The campaign covered roughly 47,000 compounds. About 200 (0.43%) were called active. Not shown: some 1% with an inconclusive outcome.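 Rule for the calls: active = inhibition of aggregate fluorescence above about 70%, also judged a hit by eye on the cell image (limit read from the data, passing the limit was not always enough); inconclusive = no rule stated for this call; inactive = not judged a hit on image review.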 This excerpt belongs to a sample that is enriched for actives.
Assay: removal of polyQ htt aggregates in HeLa – imaging, HeLa Exon1htt(103Q)mCFP, confocal imaging, primary screen (AID 853);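 note: cells exposed to compound for three days before fixation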
Conditions: aggregate imaging, at 1.5 µM; fraction fluorescence in grains: measured here: aggregate grain fluorescence fraction, stronger effect = lower value; inhibition: stronger effect = higher value

Structure (SMILES) | fraction fluorescence in grains | inhibition
CC(C)c1ccc(OCC(=O)N2CCN(C)CC2)c(Br)c1 | 48.9 | -31% (inactive)
N#Cc1ccc(Cn2cc(C(=O)c3ccco3)c3ccccc32)cc1 | 6.7 | 83.1% (active)
COc1ccc(CCn2c(O)c(C=NC3CC3)c(=O)[nH]c2=O)cc1OC | 56 | -52.1% (inactive)
CCN1CCN(C(=O)Cc2coc3cc(C)cc(C)c23)CC1 | 24 | -20.7% (inactive)
c1cc2c(cc1CCNC1CCCCCC1)OCO2 | 16.3 | 11.1% (inactive)
